Source: PubChem BioAssay
CYP2C9 inh – blocks human cytochrome P450 2C9 | 96,000 tested, 20% active | P11712 | AID 777 | CYP2C9 Supersomes, luciferin-H conversion, luminescence | inhibition, % at 5 µM;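 active = blocking of liver enzyme CYP2C9 beyond about 50% at 5 µM, limit read from the data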
CYP2C19 activ – increases human CYP2C19 enzyme activity; P33261; recombinant CYP2C19, luciferin-H EGE luminescence; hits give high values; 0 = fully inhibited enzyme, 1 = untreated enzyme; activation factor at 5 µM; 96,000 tested, under 10 active; AID 1025;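 active = activation factor of at least 2 at 5 µM in the primary screen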;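 note: 0 = wells with 2.5 mM tranylcypromine and 1 = vehicle-only wells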
Target sequence (P33261 whole entry, looked up): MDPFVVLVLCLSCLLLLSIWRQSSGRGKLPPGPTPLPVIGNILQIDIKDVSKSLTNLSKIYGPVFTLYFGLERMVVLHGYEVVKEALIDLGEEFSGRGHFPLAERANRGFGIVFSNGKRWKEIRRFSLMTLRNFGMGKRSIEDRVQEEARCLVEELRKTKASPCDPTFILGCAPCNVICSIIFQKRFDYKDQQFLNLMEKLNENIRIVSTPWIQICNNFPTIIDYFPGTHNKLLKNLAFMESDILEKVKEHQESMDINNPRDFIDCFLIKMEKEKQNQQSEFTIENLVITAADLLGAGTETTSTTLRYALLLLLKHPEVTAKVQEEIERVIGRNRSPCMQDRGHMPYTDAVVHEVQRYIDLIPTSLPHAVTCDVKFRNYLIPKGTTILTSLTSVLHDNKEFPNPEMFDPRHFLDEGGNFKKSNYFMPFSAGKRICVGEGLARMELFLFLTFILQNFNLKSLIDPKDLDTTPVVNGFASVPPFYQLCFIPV
D1 allo mod – D1 dopamine receptor (human) allosteric modulation; B-score at 10 µM; P21728; HEK293 D1, CRE-luciferase, dopamine EC30 potentiation; actives deviate in either direction; 58,000 tested, 5.9% active;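 active = luminescence count or its row- and column-corrected plate score outside the 99.7% band of the plate's sample wells, on either side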
CYP2C9 act – activators of human CYP2C9; recombinant CYP2C9, luciferin-H conversion, luminescence; hits give high values; factor 1 = untreated enzyme, 0 = blocked; activation factor at 5 µM; 96,000 tested, 1.4% active; AID 1024;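 active = activation factor of 2 or more for CYP2C9 at a 5 µM dose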;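 note: 0 = sulfaphenazole-blocked wells and 1 = vehicle-only wells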
DAT uptake mod – changed human dopamine transporter uptake under cocaine IC80; B-score at 10 µM; LLC-PK1 hDAT cells, [14C]-dopamine uptake with cocaine IC80; actives deviate in either direction; AID 449768; Q01959; 110,000 tested, 1.3% active;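 active = Z score or B-score, a plate-position-corrected score, falls beyond the plate's 99.7% confidence bounds, in either direction; inactive = both scores lie inside the 99.7% bounds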;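 note: scored against the spread of the other compound wells on the same plate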
CYP2C19 inh – inhibitors of human CYP2C19; inhibition, % at 5 µM; P33261; 96,000 tested, 21% active; AID 778; CYP2C19 Supersomes, luciferin-H EGE luminescence, 30 min;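 active = CYP2C19 inhibition above a set limit at 5 µM in the primary screen, cut at about 50% in these data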;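 note: plate controls were negative control wells for no effect and 2.5 mM tranylcypromine positive control for full effect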
* hit, by the source's call; x = no result shown. This is a sample that favours compounds with a hit; in the whole collection about 28% have one here.

SMILES | CYP2C9 inh | CYP2C19 activ | D1 allo mod | CYP2C9 act | DAT uptake mod | CYP2C19 inh
CC1(C)Cc2c(C#N)c(N3CCN(C(=O)c4ccco4)CC3)nc(Cc3ccccc3)c2CO1 | 95* | 0.3 | x | 0 | 0.85 | 73*
Cc1cccc(NC(=S)NC(=O)/C=C/c2ccco2)n1 | 55* | 0.5 | x | 0.5 | 0.45 | 50
CCCCC(CC)C(=O)Nc1ccccc1C#N (stereo not drawn) | 43 | 0.5 | 0.68 | 0.6 | -0.7 | 53*
CC(C)c1ccc(NC(=O)N(CCc2nc3ccccc3[nH]2)C2CCCC2)cc1 | 34 | 0.9 | x | 0.7 | 0.66 | 6
O=C(CSc1nnc(Cc2ccccc2)n1-c1ccc(Cl)cc1)N1CCOCC1 | 1 | 0.9 | 0.009 | 1 | 0.13 | 8
O=C(C1CCCN(S(=O)(=O)c2cnc[nH]2)C1)N(CCc1ccccc1)Cc1ccccc1 (stereo not drawn) | 47 | 0.3 | -0.16 | 0.5 | 0.42 | 74*
COC(=O)c1cccc(NC(=O)CSc2nnc(C)n2Cc2ccccc2)c1 | 89* | 0.3 | x | 0.1 | 0.21 | 70*
CCOc1ccc(OCCSc2nnnn2-c2ccccc2)cc1 | 50* | 0.7 | x | 0.5 | 0.063 | 31
CCOC(=O)Cc1csc(NC(=O)CSc2nnc(C(C)C)n2CC)n1 | x | x | -0.6 | x | -1.1 | x
CCN(C(=O)COC(=O)c1cnc(C)cn1)C1CCCCC1 | -10 | 0.9 | x | 1.1 | -0.066 | 9
COc1ccc(C)cc1NC(=O)C1CCCN1C(=O)OCc1ccccc1 (stereo not drawn) | -10 | 0.7 | -0.75 | 1.1 | 0.42 | 32
O=C(c1cccs1)N1CCN=C1SCc1cccnc1 | 25 | 0.4 | -0.079 | 0.7 | 0.093 | 55*
COC(=O)c1ccccc1NC(=O)CSc1ccccc1 | -28 | 0 | 3.6 | 1.3 | -9* | 95*
Cc1cc(C)n(-c2nnc(C)n2/N=C/c2ccco2)n1 | -13 | 1 | -0.0083 | 1.1 | -0.36 | -2
Cc1ccc(-n2c(N)c(C(=O)N3CCN(C)CC3)sc2=S)cc1 | 3 | 1 | -0.6 | 1 | 0.52 | -5
FC(F)(F)c1cccc(Oc2cc(C(F)(F)F)nc(-c3ccccn3)n2)c1 | 17 | 1 | x | 0.8 | 0.17 | 3
CCOC(=O)N1CCC(Nc2ncnc3c2cnn3-c2ccc(C)cc2C)CC1 | 58* | 0.6 | -3.7* | 0.4 | 0.36 | 44
CCCC1(c2ccccc2)NC(=O)N(CC(=O)Nc2sc(-c3ccccc3)cc2C(=O)OCC)C1=O (stereo not drawn) | 60* | 0.9 | x | 0.4 | -0.051 | 5
Cc1cccc(CSc2nnc(N)n2-c2ccccc2)c1 | x | x | x | x | -0.0038 | x
COCCCNC(=O)c1ccccc1NS(=O)(=O)c1ccc(C)cc1 | 32 | 0.3 | -0.55 | 0.7 | 0.65 | 74*
CCOC(=O)c1ccc(S(=O)(=O)N2CCC(C(=O)OCC)CC2)cc1 | 19 | 0.8 | -0.64 | 0.8 | -1.7 | 19
Cc1ccc(NC(=S)NNC(=O)c2ccccc2OC(F)F)cc1 | 56* | 0.8 | x | 0.4 | x | 23
COCCOC(=O)c1c(C)nc(SCC(=O)Nc2cccc3ccccc23)c(C#N)c1-c1ccco1 | 94* | 1 | x | 0.1 | -8.2* | 4
CCOc1ccccc1C(=O)NCc1ccc2c(c1)OCO2 | 42 | 0 | 2.6 | 0.6 | -0.36 | 98*
CCCC(=O)C1=C(O)C(C(=O)OC)C(C)(C)CC1=N (stereo not drawn) | 40 | 0.8 | 1.9 | 0.6 | -3.2* | 23
SMILES | CYP2C9 inh | CYP2C19 activ | D1 allo mod | CYP2C9 act | DAT uptake mod | CYP2C19 inh
CC1=C(C(=O)NCc2ccccc2)C(c2ccccc2OCC(N)=O)NC(=O)N1 (stereo not drawn) | 45 | 1.1 | -0.72 | 0.5 | -1.5 | -6
CCn1c(NC(C)=O)nc2ccccc21 | x | x | x | x | -0.65 | x
COc1cc(C)c(C(N)=O)c(OC)n1 | -26 | 1.2 | -0.74 | 1.3 | -0.21 | -24
COc1ccc(S(=O)(=O)N(C)CC(=O)N2CCN(Cc3ccccc3)CC2)cc1C | -137 | 0.7 | x | 2.4* | 0.24 | 32
COc1cc(C(=O)N2CCN=C2c2ccccc2)cc(OC)c1OC | -6 | 0.6 | 0.75 | 1.1 | 0.13 | 41
Cn1c(Cn2c(C(F)(F)F)nc3ccccc32)nc2ccccc21 | 4 | 0.7 | x | 1 | -0.76 | 27
C=CCOc1ccccc1CN1CCSCC1 | 10 | 0.3 | -0.84 | 0.9 | -0.51 | 71*
CC1CCN(c2ccc(C(=O)NCCc3ccccc3)cn2)CC1 | 67* | 0.9 | 0.0064 | 0.3 | -0.73 | 11
CS(=O)(=O)N1CCN(c2ccc([N+](=O)[O-])c(NCc3ccccc3)c2)CC1 | -10 | 1.2 | x | 1.1 | x | -16
Cc1cc2cc(CNC(=O)c3ccc4c(c3)OCO4)ccc2n1C | -9 | 0.3 | x | 1.1 | 0.95 | 72*
Cc1cc(N2CCC(C(=O)N3CCN(c4cccc(C)c4C)CC3)CC2)n2ncnc2n1 | -33 | 1.1 | -0.63 | 1.3 | 0.92 | -9
O=C(NCc1cccnc1)c1cccc(Cl)c1 | -23 | 0.3 | -0.05 | 1.2 | -1.3 | 73*
Cc1onc(-c2ccccc2)c1-c1nc2ccccc2c(=O)o1 | 35 | 0.5 | x | 0.6 | 0.26 | 51*
Clc1ccc(-c2nn3c(-c4cccc(Cl)c4)nnc3s2)cc1 | 24 | 0.4 | x | 0.8 | x | 60*
COc1ccc(NCc2ccc(OC)c(OC)c2)cc1 | 14 | 0.3 | 1.1 | 0.9 | 0.95 | 73*
Cc1ccc(C)c(C(=O)CSc2n[nH]c(C)n2)c1 | 14 | 0.4 | -0.55 | 0.9 | 0.44 | 57*
COCc1nnc(SCC(=O)Nc2cccc(Cl)c2C)n1-c1ccccc1 | 18 | 0.2 | -1.1 | 0.8 | 0.06 | 84*
CCN(CC)CCNC(=O)CCCCn1c(=S)[nH]c2c([nH]c3ccc(OC)cc32)c1=O | 17 | 0.9 | 0.93 | 0.8 | 2.6* | 9
O=C(CSc1ccccn1)c1ccc2c(c1)OCO2 | 26 | 0 | -0.89 | 0.7 | 0.4 | 98*
Cc1ccc(NC(=S)NNc2ncc(C(F)(F)F)cc2Cl)c(C)c1 | -58 | 0.3 | x | 1.6 | 1.4 | 67*
CC(C)c1[nH]nc2c1C(c1cccc(OC(=O)N3CCOCC3)c1)C(C#N)=C(N)O2 (stereo not drawn) | 3 | 1.1 | 0.36 | 1 | 0.84 | -6
[O-][n+]1onc2c1CCC1N(O)C(c3ccccc3)CC21O (stereo not drawn) | 3 | 0.8 | 0.26 | 1 | 0.69 | 16
CCOCCCn1cnc2c(c1=O)c1nc3ccccc3nc1n2-c1ccccc1 | 14 | 0.9 | 0.6 | 0.9 | 0.54 | 7
Cc1ccccc1-c1nc(CS(=O)CC(=O)NCc2ccccc2)c(C)o1 (stereo not drawn) | 76* | 0.2 | 0.59 | 0.2 | 0.72 | 78*
CCN(CCCNC(=O)CCCCn1c(=O)[nH]c2ccccc2c1=O)c1ccccc1 | 68* | 0.4 | 0.83 | 0.3 | 1.2 | 62*
